Experimental data reported in PubChem BioAssay (NCATS).
“And” between values parts separate entries of the source, which are not always exact repeats. Identical values can stand only once. Records with an inconclusive call do not appear. The source made the active and inactive calls. Calls follow the shape of the dose curve; as a rule, active = well fitted curve in the direction sought with a large enough effect; inconclusive = small, poorly fitted or top-dose-only effect, or another doubt; inactive = no such curve, though single readings can be large; an effect the other way counts as inactive or inconclusive.

How the values were obtained:
[1] = qHTS of pediatric cancer cell lines to identify multiple opportunities for drug repurposing: Primary screen for Saos-2 cells (AID 1347097); conditions: Saos-2 viability, CellTiter-Glo ATP luminescence, 48 h; series mostly up to 46 µM; also: nearly all actives have a fitted effect of over 40% in size; also: potency is read from the fitted curve at half-maximal effect
Procedure, shortened: (§1)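 Phenotypic viability qHTS, 48 h compound exposure, CellTiter-Glo luminescence read-out; multi-concentration dosing so that potency and efficacy derive directly from the primary screen's curves.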

[2] = qHTS of pediatric cancer cell lines to identify multiple opportunities for drug repurposing: Primary screen for SK-N-SH cells (AID 1347098); conditions: SK-N-SH viability, CellTiter-Glo luminescence, 48 h; series mostly up to 57 µM; also: nearly all actives have a fitted effect of over 65% in size; also: potency is read from the fitted curve at half-maximal effect
Procedure, shortened: (§2)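 Cells (500-1,000/well) rested 5 h, then received compounds for 48 h; metabolically active cells were measured by CellTiter-Glo luminescence. Final concentrations spanned up to 46 µM (MIPE, 11-point) or 0.59 nM-46 µM (NPC, 8-point) in primary screens, 11-point in follow-ups.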

[3] = qHTS of pediatric cancer cell lines to identify multiple opportunities for drug repurposing: Primary screen for LAN-5 cells (AID 1347100); conditions: LAN-5 neuroblastoma viability, CellTiter-Glo luminescence, 48 h; series mostly up to 46 µM; also: potency is read from the fitted curve at half-maximal effect
Procedure, shortened: (§3)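 Cells (500-1,000/well) in growth media were settled 5 h at 37 degrees C, then given compounds for 48 h. Viability was read as CellTiter-Glo luminescence. Primary runs used MIPE at 11 points (0.78 nM-46 µM) and NPC at 8 points (0.59 nM-46 µM); follow-ups used 11 points.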

[4] = qHTS of pediatric cancer cell lines to identify multiple opportunities for drug repurposing: Primary screen for RD cells (AID 1347104); conditions: RD rhabdomyosarcoma viability, CellTiter-Glo luminescence, 48 h; series mostly up to 46 µM; also: nearly all actives have a fitted effect of over 55% in size; also: potency is read from the fitted curve at half-maximal effect
Procedure, shortened: as §1

[5] = qHTS of pediatric cancer cell lines to identify multiple opportunities for drug repurposing: Primary screen for MG 63 (6-TG R) cells (AID 1347105); conditions: MG 63 (6-TG R) viability, CellTiter-Glo, 48 h; series mostly up to 46 µM; also: nearly all actives have a fitted effect of over 50% in size; also: potency is read from the fitted curve at half-maximal effect
Procedure, shortened: as §1

[6] = qHTS of pediatric cancer cell lines to identify multiple opportunities for drug repurposing: Primary screen for control Hh wild type fibroblast cells (AID 1347106); conditions: Hh wild-type fibroblast viability, CellTiter-Glo luminescence, 48 h; series mostly up to 46 µM;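 also: a drop in luminescence marks cytotoxicity and a rise apparent proliferation; nearly all actives have a fitted effect of over 55% in size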
Procedure, shortened: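 Viability after 48 h compound treatment at 37C, 500-1,000 cells/well, read as ATP luminescence with CellTiter-Glo. Primary screens used 11-point (MIPE, 0.78 nM-46 µM) or 8-point (NPC, 0.59 nM-46 µM) final concentrations; follow-up screens used 11-point dilutions.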

[7] = qHTS of pediatric cancer cell lines to identify multiple opportunities for drug repurposing: Primary screen for NB1643 cells (AID 1347099); conditions: NB1643 neuroblastoma viability, CellTiter-Glo luminescence, 48 h; series mostly up to 46 µM; also: nearly all actives have a fitted effect of over 50% in size; also: potency is read from the fitted curve at half-maximal effect
Procedure, shortened: as §1

[8] = qHTS of pediatric cancer cell lines to identify multiple opportunities for drug repurposing: Primary screen for BT-12 cells (AID 1347101); conditions: BT-12 viability, CellTiter-Glo luminescence, 48 h; series mostly up to 57.3 µM; also: nearly all actives have a fitted effect of over 25% in size; also: potency is read from the fitted curve at half-maximal effect
Procedure, shortened: as §2

[9] = qHTS of pediatric cancer cell lines to identify multiple opportunities for drug repurposing: Primary screen for Rh18 cells (AID 1347102); conditions: Rh18 rhabdomyosarcoma viability, CellTiter-Glo luminescence, 48 h; series mostly up to 46 µM; also: nearly all actives have a fitted effect of over 65% in size; also: potency is read from the fitted curve at half-maximal effect
Procedure, shortened: as §3

[10] = qHTS of pediatric cancer cell lines to identify multiple opportunities for drug repurposing: Primary screen for OHS-50 cells (AID 1347103); conditions: OHS-50 osteosarcoma viability, CellTiter-Glo luminescence, 48 h; series mostly up to 57.3 µM; also: nearly all actives have a fitted effect of over 40% in size; also: potency is read from the fitted curve at half-maximal effect
Procedure, shortened: as §2

Measured: Potency

O=C(c1ccc(OCCN2CCCCC2)cc1)c1c(-c2ccc(O)cc2)sc2cc(O)ccc12
inactive: [6]
active: [1] 14.8 µM | [2] 13.7 µM | [3] 15 µM | [4] 23.7 µM and 18.7 µM | [5] 26.6 µM and 18.7 µM

COc1cc2c(c(OC)c1OC)-c1ccc(OC)c(=O)cc1[C@@H](NC(C)=O)CC2
inactive: [9] | [5] | [6]
active: [1] 5.3 nM and 1.32 µM | [7] 0.0084 µM | [8] 11 nM and 1 nM | [10] 4.9 nM and 1 nM

NC(=O)OCC(COC(N)=O)c1ccccc1
inactive: [2] | [7] | [3] | [8] | [9] | [4] | [5]

C[C@](N)(Cc1ccc(O)c(O)c1)C(=O)O
inactive: [1] | [7] | [3] | [8] | [9] | [10] | [4] | [5]

C[C@@H]1CC(=O)NN=C1c1ccc(NN=C(C#N)C#N)cc1
active: [1] 18.7 µM | [7] 26.4 µM | [8] 21.9 µM and 27.6 µM and 24.3 µM | [4] 29.6 µM | [5] 10.6 µM
inactive: [9]

COc1cc2nc(N3CCN(C(=O)c4ccco4)CC3)nc(N)c2cc1OC
active: [2] 27.1 µM | [7] 26.4 µM | [3] 14.8 µM | [8] 9.53 µM | [4] 29.6 µM
inactive: [5] | [6]

Cn1cnc2c1c(=O)[nH]c(=O)n2C
inactive: [2] | [7] | [6]

NC(=O)NO
inactive: [2] | [7] | [3] | [9] | [6]

OCCN(CCO)c1nc(N2CCCCC2)c2nc(N(CCO)CCO)nc(N3CCCCC3)c2n1
inactive: [7] | [3] | [9]

CCC1(c2ccccc2)C(=O)NCNC1=O
inactive: [1] | [3] | [8] | [9]

COc1cc2nc(N3CCN(C(=O)C4COc5ccccc5O4)CC3)nc(N)c2cc1OC (stereo not drawn)
inactive: [3] | [5]
active: [2] 19.2 µM | [9] 26.4 µM | [10] 24.6 µM

CN1C2CCC1CC(OC(=O)C(CO)c1ccccc1)C2 (stereo not drawn)
inactive: [1] | [7] | [3] | [8] | [9] | [10] | [4] | [5] | [6]

CC1COc2c(N3CCN(C)CC3)c(F)cc3c(=O)c(C(=O)O)cn1c23 (stereo not drawn)
inactive: [1] | [3] | [8] | [9] | [10] | [4] | [5] | [6]
